Laboratory results published in PubChem BioAssay AID463173 (ICCB-Longwood Screening Facility, Harvard Medical School, 2010).
Among all 52,000 compounds or so, about 4,300 (8.3%) were called active. The list comes from a sample in which actives are over-represented; it also holds similar structures and randomly drawn compounds. A number with no mark means an inactive call. Cut-off read from the data, not from the text of the source: active = survival mostly below about 52% (no sharp cut-off); inactive = mostly above about 56%.

system: DeltatarO mutant; test: S. aureus survival, RN4220 and DeltatarO strains – OD600, teichoic acid synthesis inhibitors, primary screen (AID 463173); settings: S. aureus RN4220 wild type/DeltatarO growth, OD600, 18 h, active compounds read low, screened at 18.75 µg/mL (by protocol)

Row | Structure (SMILES) | survival
1 | CCOC(=O)c1ccc(OC(=O)c2cn(-c3cccc(OC)c3)c(=O)c3ccccc23)cc1 | 85%
2 | O=C1C2C3c4ccccc4C(c4ccccc43)C2C(=O)N1C(CO)(CO)CO (stereo not drawn) | 102%
3 | Cc1ccc(C(=O)CSc2nnc(CSc3nc(C)cc(C)n3)n2C)cc1 | 88%
4 | COc1ccc(OC)c(-c2cc(C(=O)Nc3ccc(C)c(C)c3)no2)c1 | -1% (active)
5 | COc1ccc(-c2cc3ccc(O)c(CN4CCCC4)c3oc2=O)cc1OC | 116%
6 | CC1=C(c2ccc(C(C)C)cc2)S(=O)(=O)N=C1N1CCN(c2ccccc2F)CC1 | 85%
7 | CCOc1ccc(CCNC(=O)CCCc2nnc3n(C)c(=O)c4sccc4n23)cc1OCC | 93%
8 | CC1CCN(C(=O)Cn2cc(SCC(=O)NCc3ccccc3Cl)c3ccccc32)CC1 | 64%
9 | COc1ccc(CNC(=O)c2cnn3c(C)c(Cc4ccc(F)cc4)c(C)nc23)cc1 | 80%
10 | COc1ccc(Cn2c(=O)c3oc4ccccc4c3n(Cc3cccc(C)c3)c2=O)cc1 | 64%
11 | Cc1cccc(CCNc2ncnc3onc(-c4ccc(Cl)cc4)c23)c1 | 33% (active)
12 | CCC(C)OC(=O)/C(C#N)=C\c1ccc(-c2ccccc2Cl)o1 (stereo not drawn) | 58% (active)
13 | CN1CCN(C(c2ccccc2Cl)c2sc3nc(-c4ccco4)nn3c2O)CC1 (stereo not drawn) | 131%
14 | CCc1ccc(-n2nc3ccc(NC(=O)c4cc5ccccc5o4)cc3n2)cc1 | 65%
15 | CCOc1cc(C2C(C(=O)OC)=C(C)NC3=C2C(=O)c2ccccc23)ccc1O (stereo not drawn) | 31% (active)
16 | CCn1cc2nc(SCc3ccccc3Cl)n(CCc3ccccc3)c(=O)c2n1 | 74%
17 | Cc1ccc(C)c(CNC(=O)c2ccc3c(c2)nc2n3CCOC2)c1 | 67%
18 | Cc1c(Cl)cccc1Nc1sc(C(=O)c2ccccc2)c(N)c1S(=O)(=O)c1ccccc1 | 71%
19 | Cc1c(C(=O)OCc2ccccc2)[nH]c2c1C(=O)CC(c1ccc(C(C)(C)C)cc1)C2 (stereo not drawn) | 91%
20 | COc1ccc(NC(=O)Cn2c(SCc3cc(C)ccc3C)nc3ccncc32)c(OC)c1OC | 61%
21 | Cc1ccc(CCNC(=O)c2nn(C)c3c2CSc2ccccc2-3)cc1 | 82%
22 | CCOc1ccccc1NC(=O)Cn1c(=O)n(Cc2ccccc2)c(=O)c2c(C)c(C)sc21 | 66%
23 | Cc1cccc(N2CCN(C(=O)C3CCCN(S(=O)(=O)c4ccc5c(c4)oc(=O)n5C)C3)CC2)c1C (stereo not drawn) | 84%
24 | CCc1ccc2oc(-c3ccc(N)cc3)nc2c1 | 34% (active)
25 | COc1ccc(NC(=O)c2ccc3c(c2)nnn3C2CCCC2)cc1Cl | 88%
26 | On1ccc2c(Br)cncc21 | 94%
27 | CC1=C(c2ccc(C(C)C)cc2)S(=O)(=O)NC1=NCc1ccccc1C | 77%
28 | Cc1ccn2c(Nc3ccccc3)c(-c3c[nH]c4ccccc34)nc2c1 | 86%
